Screening results: PubChem, National Center for Advancing Translational Sciences (NCATS)
Sampled rows, rich in hits. Any-hit rate of the full collection: about 0.52%.
Vif-A3F inh = qHTS for Inhibitors of Vif-A3F Interactions: qHTS; AID 602313, 2012; Potency, µM (highest dose often 46.1 µM), inactives show top-dose activity, negative = active; HeLa A3F-eYFP + Vif (tagged APOBEC3F with the HIV-1 protein that degrades it), YFP fluorescence increase; 390,000 tested, 0.2% active; further: % of control where 0% means no effect; nearly all actives have a fitted effect of over 65% in size
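HeLa cells stably expressing Vif plus C-terminally eYFP-tagged A3F were seeded, incubated overnight at 37 deg C, dosed with compound, incubated overnight again at 37 deg C. Yellow fluorescence (Ex 488/Em 500-530) reported blocked Vif-mediated A3F-eYFP degradation.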
PINK1 modulator = A Quantitative High throughput Screen to Identify Chemical Modulators of PINK1 Expression; Potency, µM (doses to about 76.6 µM), for inactives: at the highest dose activation (PINK1 increase), usual class: activators; PINK1 immunofluorescence, high-content cytometry, 24 h; 410,000 tested, 0.2% active; active means well fitted activation curve with a large enough effect; inconclusive means small, poorly fitted or top-dose-only effect; cell line not stated here; further: % of control where 0% means no effect; nearly all actives have a fitted effect of over 65% in size
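Readout is PINK1 immunofluorescence, quantified alongside mitochondrial, cell and nuclear markers by laser-scanning microplate cytometry. Cells from a stable line were exposed to compound titrations (5 concentrations) for 24 hours, with CCCP controls.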
Vif-APOBEC3G blk = qHTS for Inhibitors of Vif-A3G Interactions: qHTS | AID 602310, 2012 | DNA dC->dU-editing enzyme APOBEC-3G (Homo sapiens), Q9HC16 | 410,000 tested, 0.076% active | HeLa A3G-eYFP + Vif (tagged APOBEC3G with the HIV-1 protein that degrades it), YFP fluorescence, overnight | Potency, µM (titrated, usually from 46.1 µM), without a hit: top-dose activity, negative = active, most hits filed as inhibitors; further: on the % scale 0 is the no-effect control and ±100 the full control effect; nearly all actives have a fitted effect of over 60% in size
Target sequence (Q9HC16 whole entry, looked up): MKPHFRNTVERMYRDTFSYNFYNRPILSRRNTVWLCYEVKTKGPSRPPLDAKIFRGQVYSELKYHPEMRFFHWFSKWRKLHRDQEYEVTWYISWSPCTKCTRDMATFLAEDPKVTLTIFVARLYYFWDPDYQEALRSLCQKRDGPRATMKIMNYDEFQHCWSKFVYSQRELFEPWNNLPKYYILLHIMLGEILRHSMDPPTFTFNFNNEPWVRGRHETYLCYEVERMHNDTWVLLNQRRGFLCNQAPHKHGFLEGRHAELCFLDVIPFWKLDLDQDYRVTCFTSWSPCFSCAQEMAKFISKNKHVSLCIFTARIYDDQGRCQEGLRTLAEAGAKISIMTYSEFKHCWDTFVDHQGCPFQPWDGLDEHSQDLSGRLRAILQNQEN
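Read-out is eYFP fluorescence (Ex 488/Em 500-530) from Vif-expressing HeLa A3G-eYFP cells; more signal means A3G escaped Vif-mediated degradation. Cells plated overnight, compound pinned in, incubated overnight at 37 deg C.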
Epigenetic derep = Quantitative High-Throughput Screen for Regulators of Epigenetic Control; murine LDR cells, GFP reporter derepression, 30 h; Potency, µM (titrated, usually from 53.9 µM), without a hit: at the top dose GFP activation, actives largely listed as activators; 280,000 tested, 0.2% active; AID 1865, 2009; further: % of control where 0% means no effect; nearly all actives have a fitted effect of over 60% in size
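GFP-positive cell count by laser-scanning cytometry (objects 20–120 um) after 30 h, 37 C compound exposure of murine LDR cells; reporter is CMV-GFP integrated at a silenced locus, inducible by HDAC or DNMT inhibitors.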
An asterisk follows results filed as active; [ ] = dose if it differs, or a comment. Unless noted, the call rests on the fitted dose curve; in most records, active means well fitted curve in the direction sought with a large enough effect; inconclusive means small, poorly fitted or top-dose-only effect, or another doubt; inactive means no such curve, though single readings can be large; an effect the other way counts as inactive or inconclusive. Potency means the concentration at half of the fitted maximal effect.

For COc1ccc(NC(=O)c2sc3nc(C(F)(F)F)cc(C)c3c2N)cc1OC the results were Vif-A3F inh 5.62µM*, PINK1 modulator 39.8µM*, Vif-APOBEC3G blk -14.0% and Epigenetic derep 14.1µM*.
Screening COc1ccccc1-c1ccnc(-n2ncc(C(=O)NC(c3cccnc3)C(F)(F)F)c2C)n1 (stereo unspecified) returned PINK1 modulator 6.2%.
Screening C/C(=N\NC(=O)CN1CCOCC1)C(C)(C)C returned Vif-A3F inh 6.1%, PINK1 modulator 10µM*, Vif-APOBEC3G blk -5.0% and Epigenetic derep -5.7%.
Screening CC(C)(C)C1CCc2c(sc3nc(-c4cc5ccccc5oc4=O)[nH]c(=O)c23)C1 (stereo unspecified) returned Vif-A3F inh 2.9%, PINK1 modulator 3.8%, Vif-APOBEC3G blk 4.0% and Epigenetic derep 2.8%.
For O=[N+]([O-])c1ccc(O)c(/C=N\N=C2c3ccccc3-c3ccccc32)c1 the results were Vif-A3F inh -13.2%, PINK1 modulator 10µM*, Vif-APOBEC3G blk -19.6% and Epigenetic derep -1.1%.
For COc1ccc(C(=O)Nc2sc3c(c2C#N)CCN(C(C)=O)C3)cc1 the results were Vif-A3F inh -14.3%, PINK1 modulator 10.1%, Vif-APOBEC3G blk 10µM* and Epigenetic derep 0.0%.
CCN(Cc1ccccc1)S(=O)(=O)c1ccc(S(=O)(=O)N(Cc2ccccn2)Cc2ccco2)cc1 was read as Vif-A3F inh -0.5%, PINK1 modulator 11.2µM*, Vif-APOBEC3G blk 2.2% and Epigenetic derep 0.0%.
O=[N+]([O-])c1cccc(-c2ccc(/C=N/NC(=S)Nc3cccc(F)c3)o2)c1 was read as Vif-A3F inh 1.3%, PINK1 modulator 3.4%, Vif-APOBEC3G blk 0.6% and Epigenetic derep 1.1%.
CC(=O)C(C(C)=O)c1c(Cl)c(O)c(O)c2c(C(=O)c3ccccc3)coc12 was read as Vif-A3F inh -15.0%, PINK1 modulator 15.8µM*, Vif-APOBEC3G blk -11.4% and Epigenetic derep inconclusive.
`COc1ccc(C2c3ccc(O)cc3Oc3ncn4nc(-c5ccco5)nc4c32)cc1OC` (stereo unspecified) gave Vif-A3F inh -25.5%, PINK1 modulator 9.4%, Vif-APOBEC3G blk -1.3% and Epigenetic derep 22.4µM*.
For Cc1cc(C)nc(S[C@H]2C[C@@H](C(=O)N3CCN(c4ccccc4F)CC3)N(Cc3ccccc3C(F)(F)F)C2)n1 the results were PINK1 modulator 0.0%.
Screening Cc1ccc(-c2cc(C(=O)NCc3cnn(C)c3)c3cc(Br)ccc3n2)cc1 returned Vif-A3F inh -15.8%, PINK1 modulator inconclusive, Vif-APOBEC3G blk -2.3% and Epigenetic derep 8.7%.
`CCOC(=O)Nc1cccc2ccccc12` gave Vif-A3F inh 5.0%, PINK1 modulator -7.4%[38.3 µM], Vif-APOBEC3G blk -6.0% and Epigenetic derep 7.1%.
CC(=O)Nc1ccc(S(=O)(=O)Nc2nc3ccccc3nc2Sc2nncn2C)cc1 was read as Vif-A3F inh 10µM*, PINK1 modulator 4.5%[38.3 µM], Vif-APOBEC3G blk -15.6% and Epigenetic derep 3.2%.
Screening Cc1ccc2c(C)nc(Nc3nc(CSc4nc5ccccc5[nH]4)cc(=O)[nH]3)nc2c1 returned Vif-A3F inh 1.2%, PINK1 modulator -0.1%[38.3 µM], Vif-APOBEC3G blk -1.0% and Epigenetic derep 35.5µM*.
`Cc1cc(C(=O)Nc2cccc(-c3nc(CNC(=O)c4sc(C)nc4C)c(C)o3)c2)c(C)o1` gave PINK1 modulator 0.2%.
`CC(C)OCc1cc(CN2CCN(c3ccccc3)CC2)c(O)c2ncccc12` gave Vif-A3F inh -27.4%, PINK1 modulator 0.7%, Vif-APOBEC3G blk -0.6% and Epigenetic derep 2µM*.
`Cc1ccccc1-c1ccc(CN2CCc3nnc(CNC(=O)c4ccccn4)n3CC2)cc1` gave PINK1 modulator 2.1%.
For Cc1c(C(=O)O)sc2nc(-c3cccs3)cc(C(F)(F)F)c12 the results were Vif-A3F inh -17.0%, PINK1 modulator -0.8% and Vif-APOBEC3G blk 1.4%.
Screening O=C(NC(NC(=S)Nc1cccc(C(=O)O)c1)C(Cl)(Cl)Cl)OCc1ccccc1 (stereo unspecified) returned Vif-A3F inh 10.9%, PINK1 modulator -1.9%, Vif-APOBEC3G blk 2.5% and Epigenetic derep -1.5%.
`CCOC(=O)c1ccc(/C=C2/C=C(c3ccccc3)N(c3ccc(Cl)c(C(=O)O)c3)C2=O)cc1` gave Vif-A3F inh 12.6µM*, PINK1 modulator -3.7%, Vif-APOBEC3G blk inconclusive and Epigenetic derep 0.0%.
For NC(N)=N/N=C/c1cc([N+](=O)[O-])ccc1O the results were Vif-A3F inh -16.8%, PINK1 modulator 2.1%, Vif-APOBEC3G blk -2.1% and Epigenetic derep -2.2%.
`Cc1ccc(C)c(NC(=O)N2CCN(c3nnc(C)c4c(C)n(-c5ccccc5)nc34)CC2)c1` gave PINK1 modulator 2.0% and Epigenetic derep 0.0%.
`O=C(NC(NC(=S)Nc1cccc(Cl)c1)C(Cl)(Cl)Cl)OCc1ccccc1` (stereo unspecified) gave Vif-A3F inh -19.4%, PINK1 modulator 7.94µM*, Vif-APOBEC3G blk -10.6% and Epigenetic derep 1.0%.
Screening CC(C)(C)c1ccc(N/N=C(\C#N)S(=O)(=O)C(C)(C)C)cc1 returned Vif-A3F inh -13.8%, PINK1 modulator 39.8µM*, Vif-APOBEC3G blk -1.5% and Epigenetic derep 4.4%.
Screening N#Cc1c(Cl)nsc1NC(=O)c1ccccc1 returned Vif-A3F inh -13.3%, PINK1 modulator 12.6µM*, Vif-APOBEC3G blk 5.3% and Epigenetic derep -1.0%.
Screening Nc1c(C(=O)Nc2ccccc2F)sc2nc(-c3ccco3)ccc12 returned Vif-A3F inh 22.4µM*, PINK1 modulator 22.1%[38.3 µM], Vif-APOBEC3G blk inconclusive and Epigenetic derep inconclusive.
Screening O=c1c[n+]([O-])c2ccccc2n1OCc1ccccn1 returned Vif-A3F inh -11.5%, PINK1 modulator 0.6%, Vif-APOBEC3G blk inconclusive and Epigenetic derep inconclusive.
For CN(C)c1cc[n+](CC(=O)c2ccc(-c3ccccc3)cc2)cc1 the results were Vif-A3F inh -7.9%, PINK1 modulator 25.1µM*, Vif-APOBEC3G blk 2.2% and Epigenetic derep -2.8%.
`COc1ccc(-c2[nH]n(-c3ccc([N+](=O)[O-])cc3)c(=O)c2C=NCc2ccccc2)cc1` gave Vif-A3F inh inconclusive, PINK1 modulator 6.8%, Vif-APOBEC3G blk -9.9% and Epigenetic derep 12.6µM*.
For O=S(=O)(Nc1cc(Cl)ccc1-n1cncn1)c1cc(Br)ccc1Br the results were Vif-A3F inh 1.7%, PINK1 modulator 15.8µM* and Vif-APOBEC3G blk -8.4%.
Screening CN1CCN(Cc2c(O)ccc3occ(C(=O)c4ccccc4)c23)CC1 returned Vif-A3F inh 2.5%, PINK1 modulator -1.3%, Vif-APOBEC3G blk -1.1% and Epigenetic derep -5.8%.
COc1ccc(F)cc1C(=O)C1CCCN(Cc2cccn2-c2ccccn2)C1 (stereo unspecified) was read as Vif-A3F inh -20.5%, PINK1 modulator 2.5%, Vif-APOBEC3G blk 2.4% and Epigenetic derep -0.7%.
